This passage reports growth results from PubChem BioAssay (NCI).

“And” between values parts separate entries of the source, which are not always exact repeats. Equal values may be shown once. The panel holds about 83,000 compounds, 20% with a hit somewhere; the sample as a whole holds those more often.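 48-hour exposure, single concentration, 96-well plates; percent growth endpoint where 0 means no net growth. Active: below 10.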 Unmarked numbers belong to inactive results. The source made the active and inactive calls.

For the first experiment, the system named is KM12 colon. As to the kind of experiment: NCI-60 one-dose screen, 48 h (100 = growth as untreated, 0 = no growth, -100 = all killed). To be noted: 4.75 µM. As to the method: Growth inhibition of the KM12 human tumor cell line is measured as a screen for anti-cancer activity. Cells are grown in 96 well plates and exposed to the test compound for 48 hours. Compounds are tested at a single concentration, which is 10^-5 M for most compounds. The reported endpoint is percent growth (GI% or GIPRCNT), where numbers from 0 - 100% represent growth inhibition, and numbers from -100% - 0 represent cell death. For example, a value of 40 represents 60% growth inhibition. A value of 0 means no net growth occurred over the course of the experiment. A value of -40 indicates 40% of cells at the beginning of the experiment died by the end of the experiment. A value of -100 means all cells are dead at the end of the experiment.
NCI-60 Human Tumor Cell Lines Screen was performed using the standard one-dose NCI protocol, which is described in more detail at https://dtp.cancer.gov/discovery_development/nci-60/default.htm.
Compounds with GIPRCNT values below 10 were considered active. Activity score was based on GIPRCNT using the following formula: […]
Score is 0 for GIPRCNT values of 100 or above, 50 for GIPRCNT values of 0, and 100 for GIPRCNT values of -100.
For the molecule `CC(=O)OCC1OC([S-])C(OC(C)=O)C(OC(C)=O)C1OC(C)=O.[Au+].c1ccc(CN2[CH-]N(Cc3ccccc3)C(c3ccccc3)=C2c2ccccc2)cc1`, the growth was 6.84% (active).

Still in this experiment, the particulars now being: 10 µM.
Turning to `CC(=O)OCC1OC([S-])C(OC(C)=O)C(OC(C)=O)C1OC(C)=O.[Au+].c1ccc(CN2[CH-]N(Cc3ccccc3)C(c3ccccc3)=C2c2ccccc2)cc1`, the growth is 38%.

Still in this experiment, the particulars now being: 10 µM unless noted.
With `CC1=CC(=Nc2ccc(N(CCCl)CCCl)cc2)C=C(C)C1=O`, the growth was 59.8%. On the same count and under the same terms, the value for `COc1ccc2c(c1)c(-c1nc(-c3c[nH]c4ncccc34)cs1)cn2CCCCN1CCOCC1` was 16.4%; that for `CCCC[C@H]1C(=O)O[C@H](C)[C@H](NC(=O)c2cccc(NC=O)c2O)C(=O)O[C@@H](C)[C@@H]1OC(=O)CC(C)C` was 41.9%. On to `O=c1[nH]c(=O)[nH]c(=O)[nH]1`, for which the growth was 107%.

As for `CCC1(CCSC#N)C(=O)NC(=O)NC1=O`, the growth was 104%. On to `CCOC(=O)P(=O)(OCC)OCC`, for which the growth was 113%. As to `Cc1cc(N(CCCl)CCCl)ccc1C=Nc1ccc(-c2csc(-c3ccccc3)n2)cc1`, the growth is 89.5%. Consider `CC[C@H](C)[C@H](NC(=O)c1ncccn1)C(=O)N(C)[C@H](C[C@@H](OC(C)=O)c1nc(C(=O)N[C@@H](Cc2ccccc2)C[C@H](C)C(=O)OC)cs1)C(C)C`, for which the growth is 16.1%. Still for that read-out and setting: next, `C=CCOC(=O)C(Br)CC` (stereo not given): 112%; `CC[C@H](C)[C@H](NC(=O)[C@H]1CCCCN1C)C(=O)N(C)[C@H](C[C@@H](OC(C)=O)c1nc(C(=O)N[C@@H](Cc2ccccc2)C[C@H](C)C(=O)O)cs1)C(C)C`: 0.294% (active); `O=c1c2ccccc2nc(-c2ccccc2Cl)n1-c1nnc(C(F)(F)F)s1`: 29.1%. With `Cc1ccccc1-n1c(/C=C\c2ccccn2)nc2ccccc2c1=O`, the growth is 65.4%. `C[C@]12CC[C@H]3[C@@H](C[C@@H]4SC(Nc5cccc(F)c5)=N[C@@]45CC(=O)CC[C@]35C)[C@@H]1CCC2=O`: the growth is 38.7%.

Take `O=[P+](O)c1cccnc1`: the growth is 101%.

`Cc1ccc(NC2=N[C@]34CC(=O)CC[C@]3(C)[C@H]3CC[C@]5(C)C(=O)CC[C@H]5[C@@H]3C[C@@H]4S2)c(C)c1`: the growth was 44.5%. `CC1=C(C)C(=O)O[C@@H]([C@](C)(O)[C@]2(O)CC[C@@]3(O)[C@@H]4C[C@H]5O[C@]56CC=CC(=O)[C@]6(C)[C@H]4CC[C@]23C)C1`: the growth was -24.2% (active). Consider `CCCCS(=O)(=O)Cl`, for which the growth is 114%. As to `CCCN1C(=O)NC(=O)C(CC)(N2C(=O)c3c(F)c(F)c(F)c(F)c3C2=O)C1=O` (stereo not given), the growth was -96.2% (active). Still for that read-out and setting: the value for `Oc1cc(N2CC2)c(O)cc1N1CC1` was -52.7% (active). Still for that read-out and setting: next, `O=NN(c1ccccc1)c1ccccc1`: 102%; `C/C(=C\c1ccn(-c2ccc(N)c(C(F)(F)F)c2)n1)[C@@H]1C[C@@H]2O[C@]2(C)CCC[C@H](C)[C@H](O)[C@@H](C)C(=O)C(C)(C)[C@@H](O)CC(=O)O1`: 20.6%; `Cn1cc(C(=O)C[n+]2ccccc2)c2ccccc21`: 91.5%. `CC[PH+](CC)CC.O=COC1OC([S-])C(OC=O)C(OC=O)C1OC=O.[Au+]` (stereo not given): the growth was -78.9% (active). The same measure, in the same setting: the value for `COc1cc(-c2ccc(N)c(OC)c2)ccc1N` was 101%. The same measure, in the same setting: next, `COc1ccc(N)cc1N`: 99.7%; `C[C@]12CC[C@H](O)C[C@@H]1CC[C@@H]1[C@@H]2CC[C@]2(C)OC(=O)CC[C@@H]12`: 92.5%; `ClC1OC(Cl)(Cl)C(Cl)(Cl)OC1(Cl)Cl` (stereo not given): 104%. In the case of `O=CC1(c2ccccc2)CCN(Cc2ccccc2)CC1`, the growth is 101%. Take `O=C1CCCCC1CN1CCCCC1` (stereo not given): the growth is 98.1%. Turning to `C[C@@]12CCCc3coc(c31)C(=O)c1cc3c(cc12)C(=O)C1=C(NCCS1(=O)=O)C3=O`, the growth was 4.16% (active). On to `C[C@]12CCC(=O)C[C@@H]1CC[C@@H]1[C@@H]2CC[C@]2(C)[C@@H](OC(=O)N(CCCl)N=O)CC[C@@H]12`, for which the growth is 3.72% (active). In the case of `O=C(NC(Cl)=C(Cl)Cl)P(=O)(c1ccccc1)c1ccccc1`, the growth was 106%. Same read-out and setting: the value for `CC[C@H](C)[C@H]1O[C@]2(C=C[C@@H]1C)C[C@@H]1C[C@@H](C/C=C(\C)[C@@H](O[C@H]3C[C@H](OC)[C@@H](O[C@H]4C[C@H](OC)[C@@H](NC)[C@H](C)O4)[C@H](C)O3)[C@@H](C)/C=C/C=C3\CO[C@@H]4[C@H](O)C(C)=C[C@@H](C(=O)O1)[C@]34O)O2` was -70.6% (active); that for `CCCCCCCCCCCCCCCCCCn1cc[n+](C)c1` was -47.8% (active) and -61.9% (active). With `Cc1cc(N(CCCl)CCCl)ccc1/C=N\NC(=O)c1cccnc1`, the growth was 104% and 95.1%. `C[C@]12CC[C@H]3[C@@H](CC=C4c5nc(-c6ccc(Br)cc6)sc5CC[C@@]43C)[C@@H]1CC[C@@H]2O`: the growth was 102%. Same read-out and setting: the value for `CC[C@H](CC[C@@H](C)[C@H]1CC[C@H]2[C@@H]3CC[C@H]4C[C@]5(CC[C@]4(C)[C@H]3CC[C@]12C)OO[C@](C)(C(F)(F)F)O5)C(C)C` was 91.4%; that for `COC(=O)CCP(CCC(=O)OC)c1ccccc1` was 111%.
